TSHR ag = activates the human thyroid stimulating hormone receptor; AID 926; Potency, µM (highest dose often 57.1 µM), most hits filed as activators; 0.48% of 73,000 active; HEK293-CNG-TSHR cells (CNG channel as cAMP sensor), membrane potential dye, cAMP; P16473; active = well fitted activation curve with a large enough effect in the main read-out, with a control signal flat, not every such curve was filed as active; inconclusive = small, poorly fitted or top-dose-only effect, or a change in a side signal; inactive = no such curve, though single readings can be large or run the other way; reference of the percent scale not stated here;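 note: the control signal comes from parental cells without the receptor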
Target sequence (P16473 whole entry, looked up): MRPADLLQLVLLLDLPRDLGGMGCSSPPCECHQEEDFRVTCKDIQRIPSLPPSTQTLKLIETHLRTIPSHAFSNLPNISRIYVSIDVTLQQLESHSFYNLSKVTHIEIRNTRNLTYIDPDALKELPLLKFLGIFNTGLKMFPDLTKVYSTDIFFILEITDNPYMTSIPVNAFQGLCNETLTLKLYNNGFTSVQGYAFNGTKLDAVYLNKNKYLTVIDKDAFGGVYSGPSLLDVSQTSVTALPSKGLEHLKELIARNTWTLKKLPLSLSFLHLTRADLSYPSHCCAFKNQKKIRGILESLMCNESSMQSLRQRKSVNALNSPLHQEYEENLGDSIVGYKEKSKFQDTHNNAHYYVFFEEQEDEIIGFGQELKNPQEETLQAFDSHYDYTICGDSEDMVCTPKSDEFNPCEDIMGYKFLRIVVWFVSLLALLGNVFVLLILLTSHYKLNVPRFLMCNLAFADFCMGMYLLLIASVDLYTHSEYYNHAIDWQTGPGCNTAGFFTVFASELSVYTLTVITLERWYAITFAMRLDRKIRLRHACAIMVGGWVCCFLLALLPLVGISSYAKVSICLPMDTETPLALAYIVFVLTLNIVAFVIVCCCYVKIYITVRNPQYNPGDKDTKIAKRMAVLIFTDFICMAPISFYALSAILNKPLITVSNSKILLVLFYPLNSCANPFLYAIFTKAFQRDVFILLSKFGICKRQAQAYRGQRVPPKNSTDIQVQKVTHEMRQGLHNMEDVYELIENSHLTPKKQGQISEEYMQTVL
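HEK 293 cells stably expressing TSHR and a modified CNG channel, with CNG-only parental cells as counterscreen, were preloaded 60 min at room temperature with membrane potential dye containing 100 uM RO 20-1724. Compound exposure was 30 min, and depolarization was read as fluorescence at 590 nm.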
HEK293 cAMP cs = raises cAMP in parental HEK293 cells, TSHR agonist counter-screen | parental HEK293 CNG cAMP sensor, membrane potential fluorescence | Potency, µM (series often up to 57.1 µM), hits mostly activators | 2.5% of 73,000 active | AID 938; note: nearly all actives have a fitted effect of over 55% in size
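Parental HEK 293 cells stably expressing a modified CNG channel (no TSHR) report cAMP rise as membrane depolarization. Membrane potential dye with 100 uM RO 20-1724 was loaded for 60 min at room temperature, then compound added for 30 min; fluorescence read at 590 nm.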
HEK293 cAMP cnt = TSHR-independent cAMP elevation, counter-screen | shares compounds with TSHR ag | parental HEK293 CNG biosensor, cAMP membrane potential fluorescence | activity change, negative = inhibition, % at 32.9 µM | 150 tested, under 10 active | AID 953
Large screens that a line does not name were inactive (follow-up assays come after a bar, where shown). Rows were chosen to be rich in hits. Some 2.9% of all compounds tested hit in one or more screens of this group. Unless noted, calls come from the whole dose curve; as a rule, active = well fitted curve in the direction sought with a large enough effect; inconclusive = small, poorly fitted or top-dose-only effect, or another doubt; inactive = no such curve, though single readings can be large; an effect the other way counts as inactive or inconclusive.

COC(=O)[C@@]1(Cc2ccccc2)[C@H]2c3cc(C(=O)N(C)C)n(C[C@H](O)CO)c3C[C@H]2CN1C(=O)c1ccccc1	none
O=C(c1ccco1)N1CCN(S(=O)(=O)c2ccc(S(=O)(=O)NC3CC3)cc2)CC1	none
O[C@H](C[C@@H]1CCCCN1)c1ccc2c(c1)oc1ccccc12	none
CCNc1ncc2nc(-c3ccc(OC)cc3)c(=O)n(Cc3cccs3)c2n1	none
CCC(C)(C)n1nnnc1C(c1ccc(N(C)C)cc1)N1CCN(C2CCCCC2)CC1 (stereo unspecified)	none
CCCCn1cnc2c(SC)ncnc21	none (no result: TSHR ag)
COC(=O)[C@@]1(Cc2ccc(F)cc2)[C@H]2c3cc(C(=O)N(C)C)n(Cc4cc(F)c(F)c(F)c4)c3C[C@H]2CN1C(=O)c1ccccc1	none
COc1ccc(-c2nc3cnc(Nc4cccc(OC)c4)nc3n(Cc3cccs3)c2=O)cc1	none
CN1CCN(c2ccnc(-c3ccoc3)n2)CC1	none
C[C@@]12CC[C@@H]3[C@@H](CC[C@H]4C[C@@H](O)CC[C@]43C)[C@H]1CC[C@@H]2c1cc(C(F)(F)F)n[nH]1	none
CCN(CC)S(=O)(=O)c1cccc(-c2nnc(SCC(=O)NCCC3=CCCCC3)n2N)c1	none
CC(C)CN1CCCC2(CCN(C(=O)c3ccco3)CC2)C1	none
Cn1c(=O)c2c(nc(C(=N)SCC(=O)O)n2C)n(C)c1=O	none
COc1ccc(C(=O)N2CCC3(CC2)CN(c2ccncc2)C3)cc1	none
CCOc1ccc(NC(=O)C(C)SC(N)=O)cc1 (stereo unspecified)	none | HEK293 cAMP cnt inactive
CCn1c(CCCNC(=O)c2cccs2)nc2ccccc21	none
COc1cc(C(=O)O[C@@H]2CC(C)=CC[C@@]3(C)CC[C@](O)(C(C)C)[C@H]23)ccc1O	none
O=C(CSCc1ccc(Cl)cc1)c1ccco1	none
COc1ccc(-c2cc(C(F)(F)F)nc(SCCC(=O)N3CCOCC3)n2)cc1	TSHR ag 20µM | HEK293 cAMP cnt inactive
COC(=O)N1CCc2cc(OC)c(OC)cc2C1Cc1ccc(OC)cc1 (stereo unspecified)	none
C[C@H]1/C=C\CC(=O)OC[C@H](C)C(=O)N2CCC[C@@H]2C(=O)OC1	none (no result: TSHR ag)
COc1cc(C=O)c([N+](=O)[O-])cc1OC	none
Cc1nn(C)c(C)c1S(=O)(=O)N(CC(=O)Nc1ccccn1)c1ccc(C(C)C)cc1	TSHR ag 10µM | HEK293 cAMP cnt inactive
COc1ccc(COC(=O)N/N=C2/C[C@@H](O)[C@@H](O)[C@@H]3[C@@H]4C(=O)N(c5cccc(Oc6ccccc6)c5)C(=O)[C@H]4CC[C@H]23)cc1	none
Oc1c(C(c2ccccc2)N2CCCCC2)sc2ncnn12 (stereo unspecified)	none
CCOc1ccc(N(C(C)C(=O)Nc2ccc(OC)cc2)S(C)(=O)=O)cc1 (stereo unspecified)	none | HEK293 cAMP cnt inactive
CCS(=O)(=O)N1CCN(C(C)CCc2ccccc2)CC1 (stereo unspecified)	none (no result: TSHR ag) | HEK293 cAMP cnt inactive
COc1ccc(NC(=O)CSc2nnc(-c3ccccc3)n2Cc2ccco2)c(OC)c1	none
COc1ccc(S(=O)(=O)N(C)CC(=O)N2CCCCCC2)cc1OC	none | HEK293 cAMP cnt inactive
O=C1C=C(NCc2ccccc2)C2(CCCCC2)O1	none (no result: TSHR ag) | HEK293 cAMP cnt inactive
O=C(NCc1ccco1)c1cc(-c2ccccc2)c(N2CCOCC2)s1	none | HEK293 cAMP cnt inactive
C=CCCCC	TSHR ag inconclusive
CO[C@@H]1COC(=O)[C@@H](CCSC)NC(=O)C/C=C\[C@@H](C)COC(=O)[C@H](C)NC(=O)C/C=C\[C@H]1C	none
COC(=O)C1=C(C)NC(C)=C(C(=O)OC)C1c1ccc(OC(=O)c2ccco2)cc1	TSHR ag 20µM | HEK293 cAMP cnt inactive
Cc1occc1-c1nnc(SCC(=O)NCc2ccco2)n1CC(C)C	TSHR ag 20µM | HEK293 cAMP cnt inactive
O=C(c1cc(-c2cccs2)on1)N1CCCc2ccccc21	TSHR ag inconclusive, HEK293 cAMP cs inconclusive | HEK293 cAMP cnt inconclusive
Cc1ccc(S(=O)(=O)N2CCC(C(=O)NCCCN3CCCCCC3)CC2)cc1	TSHR ag 4µM | HEK293 cAMP cnt inactive
CC(=O)CSc1ncnc2c1oc1ccccc12	none
CC(C)(CCc1nc2ccccc2[nH]1)C(=O)O	none
COc1ccc(NC2c3ccccc3C(=O)N2c2cccnc2)cc1Cl (stereo unspecified)	none
COC(=O)c1cc(NC2c3ccccc3C(=O)N2c2cccnc2)cc(C(=O)OC)c1 (stereo unspecified)	TSHR ag 16µM | HEK293 cAMP cnt inactive
COc1ccc(NC(=O)C(C)N(c2ccc(C)cc2)S(C)(=O)=O)c(OC)c1 (stereo unspecified)	none
